From PubChem
mcGAS MS inh: mouse cGAS inhibition by mass spec. recombinant mouse cGAS, cGAMP by RapidFire MS. 130,000 tested, 0.18% active. inhibition, % at 12.5 µM. Q8C6L5;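 active = inhibition of cGAS enzyme activity at or above 60%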;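 also: enzyme stimulated by 45 bp dsDNA with ATP and GTP substrates; cGAMP share of summed cGAMP plus half ATP and half GTP signals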
Large screens that a line does not name were inactive. Many of the other results were omitted from the sample, so hits are more common in it than they were.

O=c1c2ccccc2nc(Cc2ccccc2)n1-c1cccc(O)c1	none
O=C(c1cc([N+](=O)[O-])c[nH]1)C(Cl)(Cl)Cl	none
CN(C)C(=O)c1ccc(-c2cccc3c2CCNC3)o1	none
CCOc1ccc(N2CCNCC2)cc1	none
N#Cc1ccc(CN2CCN(c3cccc(Cl)c3)CC2)cc1	none
COCC#CCN1CCC(C)CC1c1ccco1 (configuration not stated)	none
Cc1cc(C)n2ncc(CN3CCN4CCN(C)C(=O)C4C3)c2n1 (configuration not stated)	none
O=[N+]([O-])c1ccc(O)c([N+](=O)[O-])c1	mcGAS MS inh 96
Cc1cccc(Cn2cccc(C(=O)Nc3ccc(F)c([N+](=O)[O-])c3)c2=O)c1	none
Cc1nc2ccc(N)cc2c(=O)n1-c1ccccc1	none
O=[N+]([O-])c1ccc(O)c(Cl)c1	none
O=c1c2ccccc2[se]n1-c1ccccc1	mcGAS MS inh 94
OC1CNCC1N1CCCC1 (configuration not stated)	none
N#Cc1ccc(OCC(=O)N2CCN(Cc3ccco3)CC2)cc1	none
